# Screens from PubChem BioAssay.
# Compounds with a hit are over-represented: about 18% of the library has one in this group of screens.
# DT40 TDP1 CPT: DT40-hTDP1 cell growth loss with CPT; chicken DT40 Tdp1-/-;hTDP1 cells + 20 nM CPT, ATP luminescence, 48 h; Potency, µM (highest dose often 46.2 µM), for inactives: at the top dose activity change, negative = growth inhibition, usual class: inhibitors; 420,000 tested, 12% active; further: potency means the concentration at half of the fitted maximal effect; nearly all actives have a fitted effect of over 55% in size
#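 Cell growth measured by CellTiter-Glo luminescence after a minimum 48 h, 37 C compound exposure with 20 nM CPT in Tdp1-knockout DT40 cells stably expressing hTDP1, seeded 400/well; qHTS titration format.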
# LDHA block: LDHA (human) enzyme inhibition | P00338 | purified LDHA, NADH/diaphorase-resazurin fluorescence; active compounds read low | activity change, % (values are at about 110 or 230 µM) | 480,000 tested, 0.15% active | AID 1347041; in the data active means activity change below about -30%; inconclusive means mostly about -25% to -30%;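 further: plate controls were DMSO wells for no effect and wells without enzyme for full effect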
#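 Human LDH5 (2 nM) was incubated with 0.06 mM NADH and 0.2 mM pyruvate for 5 min at room temperature in Tris pH 7.4. Remaining NADH was coupled through diaphorase/resazurin, and resorufin fluorescence was read at 0 and 20 min.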
# VP16 counter: counter-screen for ROR gamma inhibitors: Gal4-VP16 reporter. AID 2546. Potency, µM (titrated, usually from 53.6 µM), for inactives: at the top dose activity, negative = inhibition, most hits filed as inhibitors. Drosophila S2 Gal4-VP16 UAS-luciferase, luminescence, 20 h. 310,000 tested, 3.5% active;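 further: Gal4-VP16 expression switched on by copper sulfate through the metallothionein promoter; potency means the concentration at half of the fitted maximal effect; nearly all actives have a fitted effect of over 50% in size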
# TDP1 cell noCPT: qHTS for Inhibitors of human tyrosyl-DNA phosphodiesterase 1 (TDP1): qHTS in cells in absence of CPT; DT40 Tdp1-/- hTDP1 cells, no CPT, ATP luminescence, 48 h; Potency, µM (highest dose often 46.2 µM), without a hit: at the top dose activity change, negative = growth inhibition, most hits filed as inhibitors; 420,000 tested, 15% active; AID 686978, 2013; further: potency means the concentration at half of the fitted maximal effect; nearly all actives have a fitted effect of over 55% in size
#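 Chicken DT40 Tdp1-/- cells complemented with human TDP1, screened without camptothecin (DMSO vehicle only), 400 cells/well. Compounds pin-transferred, cells incubated at 37 °C for at least 48 hr. Growth read as ATP-dependent luminescence (CellTiter-Glo, 30 min at RT).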
# RORgamma inh: ROR gamma (mouse) transcription inhibition | P51450 | Drosophila S2 Gal4-RORgamma UAS-luciferase reporter, 20 h | Potency, µM (top dose mostly 53.6 µM), for the others: top-dose activity change, negative = inhibition, actives largely listed as inhibitors | 310,000 tested, 5.4% active | AID 2551; further: potency means the concentration at half of the fitted maximal effect; nearly all actives have a fitted effect of over 60% in size
# Target sequence (P51450 whole entry, looked up, the tested form may be a part): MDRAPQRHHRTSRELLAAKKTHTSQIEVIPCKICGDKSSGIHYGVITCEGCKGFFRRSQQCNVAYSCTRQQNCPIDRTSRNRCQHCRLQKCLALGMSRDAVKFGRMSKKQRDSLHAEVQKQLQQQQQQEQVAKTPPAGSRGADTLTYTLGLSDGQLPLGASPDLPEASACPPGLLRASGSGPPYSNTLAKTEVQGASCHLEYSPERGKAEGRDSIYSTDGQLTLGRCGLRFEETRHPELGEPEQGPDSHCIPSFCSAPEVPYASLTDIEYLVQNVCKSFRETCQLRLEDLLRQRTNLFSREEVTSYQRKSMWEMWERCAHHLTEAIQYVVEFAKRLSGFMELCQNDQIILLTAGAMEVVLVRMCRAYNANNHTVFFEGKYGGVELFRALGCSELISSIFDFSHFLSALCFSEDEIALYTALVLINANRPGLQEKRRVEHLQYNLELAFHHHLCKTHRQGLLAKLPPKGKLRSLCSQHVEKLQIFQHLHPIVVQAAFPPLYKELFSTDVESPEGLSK
#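 A Gal4/UAS one-hybrid system in insect cells: metallothionein-promoter Gal4–ROR gamma fusion plus Photinus luciferase reporter. Copper sulfate 700 uM final, 20 hr ambient incubation, luminescent detection after 10 min with reagent.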
# IL-1B inflam inh: inhibitors of inflammasome signaling (IL-1 beta secretion); THP-1 LPS/ATP IL-1B secretion, AlphaLISA, 16 h; active compounds read low; 360,000 tested, 4.7% active; activity change, % at 57.5 µM; in the data active means activity change below about -50%; inconclusive means mostly about -30% to -49%
#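 Secreted IL-1B measured by AlphaLISA bead assay after 16 h compound exposure of THP-1 cells; compounds (final up to 57.5 uM) added 1 h before LPS (250 ng/mL) and ATP (1.25 mM) stimulation; lower signal means less secretion.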
# * marks the source's active call; other numbers are inactive results; i = inactive; ? = inconclusive; / = no result shown; [ ] = remark or other dose. Unless noted, the call rests on the fitted dose curve; in most records, active means well fitted curve in the direction sought with a large enough effect; inconclusive means small, poorly fitted or top-dose-only effect, or another doubt; inactive means no such curve, though single readings can be large; an effect the other way counts as inactive or inconclusive. Unless noted, on the % scale 0 is the no-effect control and ±100 the full control effect.
SMILES,DT40 TDP1 CPT,LDHA block,VP16 counter,TDP1 cell noCPT,RORgamma inh,IL-1B inflam inh
O=C(c1ccc(S(=O)(=O)N2CCOCC2)cc1)N1CCN(S(=O)(=O)c2ccc(Cl)s2)CC1,?,-3,-1%,16µM*,14%,-1
COC(=O)c1sccc1NC(=O)CC1(C(=O)O)CCCCCC1,/,4,/,/,/,/
Cc1ccc(-c2cc(C(=O)Nc3cccc(C)n3)c3ccccc3n2)cc1,/,-5,/,/,/,/
Cn1c(=O)c2c(nc(N3CCN(c4ccccn4)CC3)n2Cc2cccc(Cl)c2)n(C)c1=O,/,16,/,/,/,/
COc1ccc(NC(=S)N/N=C2\CC(C)(C)Oc3ccc(OC)cc32)cc1,5.8µM*,-9,2µM*,4.1µM*,1.4µM*,-12
CN1/C(=C\C(=S)Nc2ccccc2)C(C)(C)c2ccccc21,10µM*,-6,?,2.1µM*,?,?
CC(C)(C)c1ccc(C(O)c2ncc(-c3ccc4ccccc4c3)[nH]2)cc1 (stereo unspecified),?,-12,/,18µM*,/,-6
Cc1ccc(S(=O)(=O)NCCC(=O)Nc2nccs2)cc1C,/,-4,/,/,/,/
COc1ccc(S(=O)(=O)N2CCN(Cc3cccc(Cl)c3)CC2)cc1,?,0,6%,?,12%,-14
CN1CCN(CC2CNCCO2)CC1 (stereo unspecified),/,3,/,/,/,/
CCN(Cc1cccs1)C(=O)c1ccc(NS(C)(=O)=O)cc1,/,3,/,/,/,/
COc1cccc2cc(C(C)N(CCCN3CCOCC3)C(=S)Nc3cccc(C)c3)oc12 (stereo unspecified),-5%,-1,-6%,-5%,?,20
CC(C)CNC(=O)C(=O)Nc1ccc2cc[nH]c2c1,/,3,/,/,/,/
CC(C)Nc1nc(Nc2ccc(Cl)cc2F)c2sccc2n1,21µM*,2,/,21µM*,/,-1
COC(=O)C1CCN(Cc2cc(=O)oc3cc(-c4ccccc4)c(O)cc23)CC1,/,-9,/,/,/,/
O=C(O)c1cccc(S(=O)(=O)N2CCc3ccccc3C2)c1,-2%,0,4%,-3%,-31%,22
Cc1onc(-c2ccccc2Cl)c1C(=O)Nc1cccc2nsnc12,?,-3,8%,?,-24%,6
CCc1ccccc1NC(=O)c1nnn(Cc2ccc(Cl)cc2)c1N,?,-1,/,13µM*,/,/
CCCCC(Sc1nnc(C)n1-c1ccccc1C)C(=O)Nc1cc(C)on1 (stereo unspecified),/,-2,/,/,/,/
Cc1ccc(CNC(=O)C(C)n2c(=O)cc(C(F)(F)F)c3c(C)nn(C)c32)cc1 (stereo unspecified),26µM*,-6,/,?,/,/
OCC1(Cc2ccc(F)cc2F)CCCN(Cc2ccc(Cl)cc2)C1 (stereo unspecified),?,3,-21%,?,-3%,-23
C=Cc1ccc(Cn2c(C(=O)O)c(CNC3CCCCC3)c3ccc(OC)cc32)cc1,21µM*,4,/,21µM*,/,/
CCCNC(=O)COC(=O)c1ccc2[nH]c(C)c(C)c2c1,/,11,/,/,/,/
CCOc1cc2c(C#N)c(N3CCCC3)nc(N)c2c(N)n1,-11%,11,/,-8%,/,-13
O=C(CSC1=NS(=O)(=O)c2ccccc21)Nc1ccccc1,1.8µM*,0,20µM*,2.6µM*,?,-16
SMILES,DT40 TDP1 CPT,LDHA block,VP16 counter,TDP1 cell noCPT,RORgamma inh,IL-1B inflam inh
Cc1nn(-c2ccccc2)c2c1N(CC(=O)N1CCN(c3ccc(F)cc3)CC1)C(=O)CS2,?,-1,/,21µM*,/,/
O=C(N/N=C\c1c(O)ccc2ccccc12)c1cncc(Br)c1,1.6µM*,8,4.5µM*,0.82µM*,5µM*,204
CNc1nc(-c2sc3ccccc3c2C)cs1,/,-4,/,/,/,/
O=C(COc1cccc(Br)c1)Nc1ccc(Cl)c(S(=O)(=O)N2CCOCC2)c1,21µM*,-2,/,16µM*,/,?
Cc1ccc(C(NC(=O)N2CCN(C)CC2)C(Cl)(Cl)Cl)cc1F (stereo unspecified),/,10,/,/,/,/
COc1ccc(C(=O)NNC(=O)c2cc3ccccc3cc2O)cc1,?,-10,/,13µM*,/,140
COC(=O)c1c(NC(=O)c2cc(OC)c(OC)c(OC)c2Br)sc2c1CCC(C)C2 (stereo unspecified),?,2,/,21µM*,/,/
COc1ccccc1CNc1nc(NCc2cccs2)nc2ccsc12,?,-2,/,16µM*,/,-17
Cc1ccc(CNC(=O)c2ccc(N3CCC4(CC3)CC(c3ccccc3)=NO4)c(NC(=O)c3ccccc3)c2)cc1,-36%,-8,/,-21%,/,-21
O=C(Cn1ccc2c(Br)cccc21)Nc1nccs1,/,10,/,/,/,/
CCCNc1nc2ccccc2nc1C(=O)Nc1cccc(C)c1,/,-1,/,/,/,/
Cc1cccc(-c2cc3nc(C)cc(NCCCN(C)C)n3n2)c1,?,2,/,?,17%[0.365 µM],-101*
N#CC(=Cc1ccncc1)c1ccccc1,2%,-6,/,-28%,/,-74*
O=C(Nc1nc(-c2ccc(Cl)cc2)cs1)C1CCCO1 (stereo unspecified),?,1,-2%,23µM*,35%,-69*
Cc1ccc2c(c1)N(CCCC(=O)Nc1cccc(C(F)(F)F)c1)C(=O)CO2,?,1,6%,16µM*,15%,-12
COc1ccc(-n2cc(CNCCN3CCOC3=O)c(-c3ccccc3Cl)n2)cc1,?,-2,2%,-16%,24%,7
Cc1cc(C)n(CC(=O)Nc2ccc(C(=O)N3CCN(c4ccccc4)CC3)cc2)c(=O)c1C#N,/,4,/,/,/,/
COC(=O)c1ccc(NC(=O)COc2cc(C)c(Cl)c(C)c2)cc1,/,-13,/,/,/,/
COc1ccc(NC(=O)c2ncoc2-c2ccc(OC)c(OC)c2)c(OC)c1,/,0,/,/,/,/
C#CCCC/C(=C\C(=O)N(C)[C@H](C(=O)N(C)[C@H](C(=O)N(C)[C@H](C(=O)N(C)[C@H](C(N)=O)C(C)C)C(C)C)C(C)C)C(C)C)OC,21µM*,-5,/,18µM*,/,-19
